Assay outcomes deposited in PubChem BioAssay by National Center for Advancing Translational Sciences (NCATS).
Most compounds without a hit are left out; they make up all but 2.1% or so of the library.
FUS yeast rescue = suppressors of FUS proteinopathy in yeast; S. cerevisiae FUS-expressing, growth rescue, OD600, 24 h; Potency, µM (highest dose often 76.6 µM), most hits filed as activators; 390,000 tested, 0.24% active;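 further: plate controls were DMSO vehicle for no effect and reference control for full effect; nearly all actives have a fitted effect of over 55% in size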
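Yeast FUS proteinopathy model; galactose-induced FUS (2%), starting OD 0.005. Cpds in dilution series, 24hr, 30C, 99% humidity. Abs 600 nm growth. Pos ctrl CP55940 (top 92uM final); neg ctrl DMSO.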
TDP43 rescue = inhibitors of TDP-43 toxicity in yeast. 410,000 tested, 1.8% active. TDP-43 expressing yeast growth rescue, BacTiter-Glo, 24 h. Potency, µM (highest dose often 46.1 µM), for the others: at the top dose growth rescue (activation), hits mostly activators; further: % of control where 0% means no effect; nearly all actives have a fitted effect of over 50% in size
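Yeast expressing TDP-43 (pregrown in raffinose, seeded at OD600=0.02 in galactose medium) exposed to compounds 24 hr at 30 deg C. Growth read by BacTiter-Glo luminescence; rescue of toxicity appears as increased signal.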
aSyn rescue = rescues yeast growth from alpha-synuclein toxicity; Yeast expressing alpha-synuclein, growth rescue, BacTiter-Glo, 24 h; Potency, µM (titrated, usually from 46.1 µM), for inactives: at the highest dose growth rescue (activation), actives largely listed as activators; 370,000 tested, 0.14% active; AID 652106; further: % of control where 0% means no effect; nearly all actives have a fitted effect of over 65% in size
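Screening used galactose-induced yeast with toxic alpha-synuclein levels, exposed to compound for 24 hr at 30 deg C. Cell growth, read with BacTiter-Glo luminescence, gave the measured signal.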
Abeta yeast res = A-beta toxicity reversal in yeast. yeast expressing A-beta42, growth rescue, OD600, 48 h; response scale: 0% DMSO, 100% iron-clioquinol control. Potency, µM (series often up to 46.1 µM), hits mostly activators. 410,000 tested, 0.063% active; further: nearly all actives have a fitted effect of over 55% in size
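Yeast A-beta toxicity model in growth medium with pinned compounds, 48 h at 30 C; growth read as absorbance at 600 nm. Normalized to FeCl3/clioquinol equimolar mix (positive) and DMSO (negative).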
* = called active by the depositor; i = inactive; ? = inconclusive; / = not tested or not shown; [ ] = dose if it differs, or a comment. The call rests on the fitted dose curve; in most records, active means well fitted curve in the direction sought with a large enough effect; inconclusive means small, poorly fitted or top-dose-only effect, or another doubt; inactive means no such curve, though single readings can be large; an effect the other way counts as inactive or inconclusive. Potency means the concentration at half of the fitted maximal effect.

SMILES	FUS yeast rescue	TDP43 rescue	aSyn rescue	Abeta yeast res
O=S(=O)(NCCc1nnc2ccc(SCc3ccccc3Cl)nn12)c1ccccc1	i	15%	/	i
O=C(/C=C/c1ccco1)OCn1nnc2ccccc2c1=O	i	?	1%	i
C/C(=N\Nc1nc(C(C)(C)C)cs1)c1ccccc1	i	22µM*	-26%	i
COC(=O)[C@]1(C#N)CC(=O)N(CC(C)C)[C@@H]1c1ccccc1	i	/	/	/
Cc1ccc(S(=O)(=O)N2CCN(c3ncnc4sccc34)CC2)cc1C	i	11µM*	7%	i
CC(O)(c1cccc(F)c1)c1nc(-c2ccccc2)cs1 (stereo not drawn)	i	36%	8%	i
COC(=O)c1cc2sc(C)cc2n1Cc1nc(-c2ccc(C)cc2)oc1C	i	11%	/	i
O=C1C(=O)N(C2CCN(C(=O)c3ccc(F)cc3)CC2)CCN1Cc1ccc(F)cc1	i	8%	/	i
Nc1ncnc2c1ncn2[C@@H]1O[C@H](COP(=O)(O)OP(=O)(O)OP(=O)(O)OP(=O)(O)OC[C@@H]2O[C@H](n3cnc4c(N)ncnc43)[C@@H](O)[C@H]2O)[C@@H](O)[C@H]1O	/	/	7.3µM*	/
NC(=O)CSc1nc2ccccc2n1Cc1ccccc1F	i	23%	?	i
Nn1c(SCC(=O)N2c3ccccc3Sc3ccc(Cl)cc32)nnc1-c1cc(-c2ccc(F)cc2)n[nH]1	14µM*	/	/	/
CCOCCCNC(=O)c1ccc(Cn2c(=O)c3cccn3c3cccnc32)cc1	i	?	/	i
COc1cccc(Oc2nnnn2-c2ccccc2)c1	i	13µM*	/	i
COc1ccc(CN(Cc2ccccc2)C(=O)Nc2ccccc2)cc1COc1ccc(NC(C)=O)cc1	/	/	2%	/
C[C@H](CO)N1C[C@H](C)[C@@H](CN(C)C(=O)Nc2ccc(C(F)(F)F)cc2)Oc2c(NC(=O)C3CCCCC3)cccc2C1=O	?	?	-11%	i
Cc1ccc(NC(=O)Cn2nc(N3CCN(c4ccccc4)CC3)ccc2=O)cc1F	?	18µM*	/	i
COc1ccc(S(=O)(=O)N2CCOCC2)cc1	/	/	0%	/
Cc1ccc(Cn2c(C)c(CNC(C)c3ccccc3)c(C(=O)O)c2C)cc1 (stereo not drawn)	i	6%	/	i
O=C(COC(=O)/C=C/c1ccc(Cl)cc1)NC1CC1	i	35µM*	0%	i
Cc1nc2ccc(NC(=S)NCc3ccccc3)cc2nc1C	i	-15%[0.397 µM]	2%	i
CC(C)c1nnc(NC(=O)c2nc(SCc3ccc(F)cc3)ncc2Cl)s1	8.9µM*	12%	/	i
COc1cc(NC(=O)C2CCN(S(=O)(=O)c3c(C)noc3/C=C/c3cccs3)CC2)cc(OC)c1	i	6%	/	i
Cc1cccc(-c2nnn3c2nc(NCCc2ccc(S(N)(=O)=O)cc2)c2cc(Cl)ccc23)c1	i	4%	/	i
Cc1cccc(C(=O)O/N=C(\c2ccccc2)c2cccnc2)c1	i	13µM*	9%	i
C=C(C)Cn1c(-c2ccccc2)nc2ccccc21	i	16%	0%	i
SMILES	FUS yeast rescue	TDP43 rescue	aSyn rescue	Abeta yeast res
CC(C)N(C(=O)CSc1nc2ccc(Cl)cc2[nH]1)c1ccccc1	i	35µM*	/	i
COc1ccc(C2CC(=O)N(C)c3ccccc3S2)cc1 (stereo not drawn)	i	13µM*	18%	i
COc1ccc(-c2nc(Cn3c(SCc4ccc(F)cc4)nc4cccnc43)c(C)o2)cc1	i	25%	/	i
CCCCOc1ccc(C(C)NC(=O)c2cccc(Nc3nc4ccccc4n4nnnc34)c2)cc1 (stereo not drawn)	i	14%	/	i
Cc1cccc(C2C=C(c3ccc(F)cc3)Nc3nc4ccccc4n32)c1 (stereo not drawn)	i	32µM*	/	i
Cc1ccc(-c2nc3ccccn3c2Nc2ccccc2C)s1	i	?	-23%	i
COc1ccc(OC)c(NS(=O)(=O)c2ccc(Br)s2)c1	i	22µM*	/	i
